From PubChem BioAssay
Hits are enriched below; roughly 3.6% of the tested compounds scored in any of these assays.
MazEF act: activators of E. coli MazEF toxin-antitoxin RNase, primary screen, biochemical, fluorescence, uHTS. Endoribonuclease toxin MazF (Escherichia coli (strain K12)), P0AE70. FAM/BHQ RNA-DNA oligo cleavage fluorescence, 5 h. activation, % at 20 µM. 350,000 tested, 0.32% active. AID 504720, 2011; in the data active = activation above about 50%
Target sequence (P0AE70 whole entry, looked up): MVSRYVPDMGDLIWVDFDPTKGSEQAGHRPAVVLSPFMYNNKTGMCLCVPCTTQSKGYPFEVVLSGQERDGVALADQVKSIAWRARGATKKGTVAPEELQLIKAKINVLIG
Autofluor counter: compound fluorescence in toxin protease inhibitor counterscreen; compound autofluorescence counterscreen, microsphere flow cytometry; hits give high values; fluorescence intensity (concentration not given with the values); AID 624483; 360,000 tested, 3.1% active; in the data active = fluorescence intensity above about 16000; inconclusive = no clear call, values can overlap the other calls
BoNT-F LC inh: BoNT/F light chain protease inhibitors, primary screen, biochemical, flow cytometry, MLPCN library | inhibition, % at 10 µM | 360,000 tested, 0.22% active | Botulinum neurotoxin type F light chain protease (Clostridium botulinum) | AID 588497, 2011 | Multiplex microsphere protease cleavage assay; in the data active = inhibition above about 35%, passing the limit was not always enough; inconclusive = no clear call, values can overlap the other calls; note: plate controls were buffer without enzyme for full effect and enzyme alone for no effect
BoNT A protease: BoNT/A light chain protease inhibitors, primary screen, biochemical, flow cytometry, MLPCN library | multiplex microsphere protease substrate cleavage | inhibition, % at 10 µM | 360,000 tested, 0.17% active | AID 588499, 2011; note: plate controls were buffer without enzyme for full effect and enzyme alone for no effect
Anthrax LF inh2: Bacillus anthracis LF protease inhibitors, primary screen, biochemical, multiplex microsphere, MLPCN library; AID 588501, 2011; inhibition, % at 10 µM; multiplex microsphere protease cleavage assay; 360,000 tested, 0.12% active; Lethal factor (Bacillus anthracis), P15917; note: plate controls were buffer without enzyme for full effect and enzyme alone for no effect
* marks the source's active call; other numbers are inactive results; ? = inconclusive; . = no result shown. Cut-off read from the data, not from the text of the source, unless noted: active = inhibition above about 30%; inconclusive = no clear call, values can overlap the other calls; inactive = below that.

SMILES	MazEF act	Autofluor counter	BoNT-F LC inh	BoNT A protease	Anthrax LF inh2
CCOC(=O)[C@@H]1[C@H]2COc3ccccc3[C@H]2N2C(=O)N(c3ccc(Cl)cc3)C(=O)[C@@]12C	0	3085	-2	-1	-4
CCC(C)(C)n1nnnc1C(c1cc2ccc(OC)cc2[nH]c1=O)N1CCc2ccccc21 (centres undefined)	3	17938*	-4	?	6
COC(=O)C[N+](C)(C)CC#Cc1ccccc1	1	2607	1	0	-1
CSc1ccc(C(=O)N2CCC(CCC(=O)NC3CC3)CC2)cc1	5	5125	0	4	3
CSc1ncccc1C(=O)OCC(=O)N1CCc2ccccc21	10	3565	-1	0	-7
CC(=O)c1cccc(NC(=O)c2cc(-c3ccc(F)cc3)on2)c1	-14	19126*	6	6	-1
COc1cc(Br)cc2cc(C(=O)NCC3CCCO3)c(=O)oc12 (centres undefined)	10	22610*	-3	?	-1
CCOc1ccccc1NC(=O)Nc1cccc(C(C)=O)c1	-3	23270*	0	0	-1
CC(=O)Nc1nc(C)c(Oc2ccccc2)c(=O)[nH]1	-1	20911*	3	2	-12
CCN(CC)CCNC(=O)c1ccc2c(=O)n(C3CCCC3)c(=S)[nH]c2c1	-10	20853*	1	0	-1
CCc1c(C)c2ccc(O)c(CN(C)C)c2oc1=O	5	22113*	1	2	0
CC(C)(C)c1nc(N2CCN(C(=O)c3ccco3)CC2)c2nnn(Cc3ccccc3)c2n1	-2	8630	-5	0	-4
COc1ccccc1CNC(=O)c1cnccn1	-1	17158*	-4	-3	-6
Cc1ccc(NC(=O)c2ccc(C#CC3(O)CCCCC3)cc2)cc1C	-2	22190*	1	1	-7
OC1c2cc(Cl)ccc2-c2c(Cl)cc(Cl)cc21 (centres undefined)	1	4443	2	1	10
Cc1ccc(S(=O)(=O)N2CCN(C(=O)c3ccccc3)C2C(C)C)cc1 (centres undefined)	1	6713	2	0	3
Cc1ccc2oc3c(c(=O)c2c1)C(c1cccc(Br)c1)N(Cc1ccco1)C3=O (centres undefined)	12	18391*	0	3	-5
COc1cc(/C=C2/SC(=S)N(CC(=O)Nc3nc4ccccc4s3)C2=O)cc(OC)c1OC	-34	5455	34	40*	42*
COc1cccc(-n2c(C)c3c(OC)cccc(=O)c3c2C)c1	-1	3614	-10	0	-2
Cc1c(-c2nc(N)nc(Nc3ccccc3F)n2)oc2ccccc12	3	24893*	-3	-3	-4
O=C1CC(SCCO)C(=O)N1c1ccccc1 (centres undefined)	-4	23642*	-2	-1	-2
CCN1C(C)=C(C)S/C1=C1\SC(=S)N(NC(C)=O)C1=O	-10	3312	-2	-1	-3
O=P(Nc1cccnc1)(Oc1ccccc1Cl)Oc1ccccc1Cl	13	7876	86*	7	30*
O=C(Nc1ccc(OC(F)F)cc1)Nc1cccc(C(F)(F)F)c1	4	20493*	-4	?	-2
Cc1ccc(CN2C(=O)C(C)Oc3ccc(C)cc32)cc1 (centres undefined)	.	3144	-9	0	0
SMILES	MazEF act	Autofluor counter	BoNT-F LC inh	BoNT A protease	Anthrax LF inh2
CC(=O)Cc1nsc(NC(=O)c2ccc(-c3cc(Cl)ccc3Cl)o2)n1	-6	3480	-6	-1	-2
COc1cc(CN2CCC(C(=O)NC3CCCC3)CC2)cc(Br)c1O	-4	23761*	-5	-1	-3
O=C(O)c1ccc(NS(=O)(=O)c2ccc(NC(=O)c3ccccc3Cl)cc2)cc1	2	3422	-6	0	-3
C=CCN1C(=O)/C(=C/c2ccc(Br)s2)C(=O)NC1=S	72*	.	.	.	.
COc1ccc(/C=C/C(=O)c2sc(-c3ccccc3)nc2C)cc1	3	23221*	-2	2	3
CCOc1ccc(N(CC(=O)Nc2c(C)cc(C)cc2C)C2=NC3CS(=O)(=O)CC3S2)cc1 (centres undefined)	.	5805	-4	-1	-10
